Source: PubChem BioAssay AID1508602 (The Scripps Research Institute Molecular Screening Center, 2020)
Out of some 650,000 compounds screened, about 6,800 (1%) were called active. This is one part of a sample in which actives are shown more often than they occur. Cut-off read from the data, not from the text of the source: active = activation above about 4.9%; inactive = the rest.

The compounds below were run against G-protein coupled receptor 151 (Homo sapiens) (UniProt Q8TDV0) (assay: activates the human receptor GPR151, primary screen, cell-based, PathHunter beta-arrestin, luminescence (AID 1508602;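 note: 0% = median of compound wells and 100% = cells with positive control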)). Conditions: PathHunter beta-arrestin GPR151 cells, at 11.2 µM, stronger effect = higher value.
G-protein coupled receptor 151 (Homo sapiens), sequence (Q8TDV0 whole entry, looked up): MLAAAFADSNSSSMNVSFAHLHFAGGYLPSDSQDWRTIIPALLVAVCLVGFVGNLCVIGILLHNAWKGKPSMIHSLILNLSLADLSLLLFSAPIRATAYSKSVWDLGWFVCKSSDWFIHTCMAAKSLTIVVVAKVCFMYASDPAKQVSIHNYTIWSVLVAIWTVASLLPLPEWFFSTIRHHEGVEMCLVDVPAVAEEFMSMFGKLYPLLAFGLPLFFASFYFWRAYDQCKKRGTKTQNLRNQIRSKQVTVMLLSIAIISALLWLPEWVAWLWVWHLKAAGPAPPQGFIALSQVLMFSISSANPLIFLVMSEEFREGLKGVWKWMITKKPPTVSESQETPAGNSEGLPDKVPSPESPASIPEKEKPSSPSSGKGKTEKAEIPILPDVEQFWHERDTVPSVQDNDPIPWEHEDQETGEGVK

Row | Compound | activation
1 | CC(C)(C)C1(O)CC(=O)C(=O)NN1c1ccccc1 (stereo not drawn) | -0.103% (inactive)
2 | COc1ccc(CCNc2nc(-c3ccccc3)nc3c2ncn3C2CCCCC2)cc1 | 0.405% (inactive)
3 | CCOC(=O)c1sc(NC(=O)C(C)Sc2nnc(CNC(=O)c3ccc(OC)cc3)n2Cc2ccccc2)c(C(=O)OCC)c1C (stereo not drawn) | -1.72% (inactive)
4 | O=C(NCc1ccc(F)cc1)c1nn2c(C(F)(F)F)cc(-c3cccs3)nc2c1Cl | 0.443% (inactive)
5 | COc1cc(NC(=O)NCCN2CCN(c3ccccc3)CC2)cc(OC)c1 | 0.531% (inactive)
6 | CC1CCN(c2nc3ccc(C(=O)NCCCOC(C)C)cc3s2)CC1 | -0.0522% (inactive)
7 | Cc1nc2cc(C(=O)NCc3ccc4c(c3)OCO4)ccc2n1-c1ccc(OCc2ccccc2)cc1 | 9.26% (active)
8 | COc1cccc(N2CCN(c3ncnc4c3c(-c3ccccc3)cn4-c3ccccc3)CC2)c1 | 1.89% (inactive)
9 | CCOC(=O)c1cc2cc(-c3c(C)oc4cc(OC(C)=O)ccc4c3=O)ccc2o1 | 6.66% (active)
10 | Cc1nn(C)c(C)c1-c1nc(Nc2ccc(Oc3ccccc3)cc2)c2ncn(-c3ccsc3)c2n1 | 0.158% (inactive)
11 | CCC(=O)Nc1cc(C(=O)O)ccc1C | 5.86% (active)
12 | COc1cccc(C(=O)Nc2ccc(N3CCCC3=O)cc2)c1 | -9.98% (inactive)
13 | CCn1c(COc2ccccc2)nnc1Sc1ccc([N+](=O)[O-])cc1C=O | 8.41% (active)
14 | CC(C)(C)CC(C)(C)c1ccc(OCC(=O)NNC(=O)c2ccccc2Cl)cc1 | -0.581% (inactive)
15 | COc1ccc(C2/C(=C(\O)c3ccc(Br)cc3)C(=O)C(=O)N2c2nccs2)cc1OC (stereo not drawn) | -0.318% (inactive)
16 | O=C(Nc1ccc(Br)cc1Cl)N1CCN(c2ncccn2)CC1 | -0.59% (inactive)
17 | O=C1CCCC2=C1C(c1ccccc1[N+](=O)[O-])c1c([nH]c(=O)[nH]c1=O)N2 (stereo not drawn) | -0.211% (inactive)
18 | CCOC(=O)c1cccc(NC(=O)CCCOc2ccc(OC)cc2)c1 | 5.63% (active)
19 | c1ccc(Nc2cc(NCc3ccc4c(c3)OCO4)ncn2)cc1 | -0.773% (inactive)
20 | COC(=O)c1ccc2c(=O)nc3c(-c4ccccc4)n[nH]n3c2c1 | -1.93% (inactive)
21 | O=S(=O)(NC1CCCCC1)c1ccc(S(=O)(=O)n2cnc3ccccc32)cc1 | 3.37% (inactive)
22 | CNC(=O)c1c(NC(=O)c2cccc(OC)c2)sc2c1CCC2 | -0.776% (inactive)
23 | CCN(CC)CCN1C(=O)C(=O)/C(=C(\O)c2ccc(Cl)cc2)C1c1ccc([N+](=O)[O-])cc1 (stereo not drawn) | -0.703% (inactive)
